Source: PubChem BioAssay (National Center for Advancing Translational Sciences (NCATS))
The list is not random: actives were taken first. Their share in the collection is about 21%.
Pf growth 96h: P. falciparum growth inhibition at 96 hour, primary screen for plastid delayed-death inhibitors. 320,000 tested, 6.9% active. P. falciparum luciferase reporter growth, 96 h. Potency, µM (titrated, usually from 28.7 µM), without a hit: top-dose activity change, negative = inhibition, usual class: inhibitors; further: potency means the concentration at half of the fitted maximal effect; on the % scale 0 is the no-effect control and ±100 the full control effect
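P. falciparum expressing integrated firefly luciferase grown in erythrocytes (2% hematocrit, 0.05% parasitemia final) with compounds for 96 hours at 37 C, 5% CO2. Growth inhibition read as loss of luminescence after adding luciferase detection reagent.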
HCV inh: HCV inhibition | AID 651820 | Huh7.5.1 HCVcc-Cre infection, luciferase reporter, 44 h | 340,000 tested, 3.4% active | Potency, µM (series often up to 41.8 µM), for inactives: at the highest dose activity change, negative = inhibition, actives largely listed as inhibitors; further: potency means the concentration at half of the fitted maximal effect; on the % scale 0 is the no-effect control and ±100 the full control effect
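Luciferase read-out (15 sec integration) after a 15 min room-temperature substrate step quantifies HCVcc-Cre infection. Cells, 1,000 per well, had compound added 4 h post-plating, then virus at ~0.5 moi, and were cultured 44 h.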
Shiga toxin inh: inhibitors of Shiga toxin in Vero cells | Vero cells, Shiga toxin protein synthesis inhibition reporter | 290,000 tested, 9.2% active | inhibition, % at 38.7 µM | AID 2315; in the data active means inhibition mostly above about 28%, no sharp cut-off; inactive means mostly below about 43%; further: 0% is about no effect
Pf growth 48h: inhibits P. falciparum growth in the first generation, 48 h | P. falciparum luciferase growth in erythrocytes, 48 h | Potency, µM (doses to about 28.7 µM), without a hit: at the top dose activity change, negative = inhibition, actives largely listed as inhibitors | 310,000 tested, 5.9% active | AID 504832; further: potency means the concentration at half of the fitted maximal effect; on the % scale 0 is the no-effect control and ±100 the full control effect
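A one-generation exposure of luciferase-tagged malaria parasites in RPMI 1640/Albumax erythrocyte culture, 37 C and 5% CO2. Inhibition is inferred from decreased luminescence after adding detection reagent.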
CHX counter: counter-screen for Shiga toxin inhibitors: cycloheximide protein synthesis inhibition. cell reporter, cycloheximide protein synthesis inhibition counterscreen. max response, %. AID 2314. 300,000 tested, 12% active; in the data active means max response mostly above about 13%, no sharp cut-off; inactive means mostly below about 14%; further: read at 38.3 µM for the half of the compounds with a filed dose; 0% is about no effect
AMA1 RON2 block: disrupts binding of P. falciparum AMA1 to RON2 | 360,000 tested, 0.2% active | Potency, µM (top dose mostly 58.2 µM), without a hit: top-dose activity change, negative = inhibition, actives largely listed as inhibitors | AlphaScreen AMA1-biotinylated RON2 peptide binding | AID 720542;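 further: potency means the concentration at half of the fitted maximal effect; 0% = vehicle wells and -100% = peptide control; nearly all actives have a fitted effect of over 45% in size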
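AMA1 (3D7) with his tag at 25 nM final met compounds first, then biotinylated RON2 peptide at 25 nM; detection used donor plus acceptor beads, 10 µg/mL apiece, read by AlphaScreen after 30 min at room temperature.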
Numbers without * were called inactive; ? = inconclusive; . = no result given; [ ] = remark or other dose. Unless noted, the call rests on the fitted dose curve; in most records, active means well fitted curve in the direction sought with a large enough effect; inconclusive means small, poorly fitted or top-dose-only effect, or another doubt; inactive means no such curve, though single readings can be large; an effect the other way counts as inactive or inconclusive.

SMILES	Pf growth 96h	HCV inh	Shiga toxin inh	Pf growth 48h	CHX counter	AMA1 RON2 block
Cc1nnc(C)c2c(C)n(-c3ccc4ncccc4c3)c(C)c12	0%	-18%	22	?	11	-14%
Oc1c(N=Nc2ccc(F)cc2)ccc2ccccc12	11%	0%	.	122%	34*	1.8µM*
CCN(CC)CCCNC(=O)CSc1nc2c(c(C(F)(F)F)n1)CCc1ccccc1-2	12%	16µM*	-7	?	-5	-10%
O=C(Nc1ccc(Cl)c(C(=O)N2CCOCC2)c1)c1ccccc1	3%	?	-8	?	0	-1%
Cc1ccc(CNS(=O)(=O)c2c(C(=O)N3CCCCC3)c(C)n(C)c2C)cc1	-13%	10%	3	16%	-2	-10%
CCOCCCNC(=S)Nc1ccc(Br)cc1Cl	-21%	-17%	36	?	12*	1%
CCN(c1ccccc1)S(=O)(=O)c1ccc(C(=O)Nc2cccc(NC(C)=O)c2)cc1	.	-1%	.	.	.	-11%
COc1ccc(N2CC(C(=O)Nc3ccccc3N3CCCC3)CC2=O)c(OC)c1 (centres undefined)	6%	8.9µM*	.	16%	.	-16%
O=C1CC(N2CCOCC2)C(=O)N1c1ccc(Cl)cc1 (centres undefined)	0%	0%	-6	7.4µM*	-4	14%
N#CNc1nc(O)cc(=O)[nH]1	19%	16%	-5	38%	-2	15%
COc1ccc(CN(C(=O)c2snc(C(N)=O)c2N)C(CC(C)C)C(=O)NC2CCCCC2)cc1 (centres undefined)	?	-6%	5	12µM*	-4	19%
COCCNC(=O)CN(Cc1ccc(F)cc1)C(=O)CCC(=O)Nc1nccs1	?	14%	-7	45%	2	0%
